The values below come from PubChem BioAssay.

The source made the active and inactive calls.

A short description of the assay: A549 lung cancer cell viability effects, profiling panel, resazurin fluorescence, 24 h, PK04 Diversity Set (AID 1171). Further: test concentration not given here. The note with it: higher = more signal, called active from +8 up or from −8 down.
With `COc1ccc(C#Cc2ccc3c(c2)[C@]2(C(=O)N3)[C@H](c3ccc(O)cc3)N3[C@H](c4ccccc4)[C@H](c4ccccc4)OC(=O)[C@H]3[C@@H]2C(=O)O)cc1`, the z-score is 0.344 (inactive). Regarding `COC(=O)[C@@]1(Cc2ccccc2)[C@H]2c3cc(C(=O)N(C)C)n(CCN4CNCC4=O)c3C[C@H]2CN1C(=O)c1ccccc1`, the z-score is 0.293 (inactive). Turning to `O=C1OCC=C[C@H]2OC34C=CCN(Cc5ccccc5)C(=O)[C@H]3N(CCCCCCO)C(=O)[C@@H]4[C@@H]12` (stereo not given in full), the z-score is 0.776 (inactive). Take `COc1cc2c(cc1OC)CN(C(=O)[C@@H]1[C@H]3C(=O)O[C@H](c4ccccc4)[C@H](c4ccccc4)N3[C@H](c3ccc(OCCO)cc3)[C@@]13C(=O)Nc1ccccc13)CC2`: the z-score was 0.319 (inactive). In the case of `COCCOC(=O)N1C(=O)[C@@]2(c3cc(C#CC4=CCCCC4)ccc31)[C@H](C(=O)N1CCCCCCC1)[C@H]1C(=O)O[C@H](c3ccccc3)[C@H](c3ccccc3)N1[C@@H]2c1ccc(O)cc1`, the z-score is -1.09 (inactive).

Regarding `C=CCC(OC(C)=O)[C@@H]1[C@@H](N(Cc2cc3ccccc3o2)C(=O)Cc2ccc(F)cc2)c2cc(OCCCO)ccc2N1C(=O)c1ccc2ccccc2c1` (stereo not given in full), the z-score is 0.443 (inactive). Regarding `CCOC(=O)C[C@H]1[C@H](OC(=O)Cc2ccc3c(c2)OCO3)[C@@H](NC(=O)Cc2ccc(OC)cc2)c2cc(OCCCO)ccc2N1C(=O)c1ccc2ccccc2n1`, the z-score was -0.23 (inactive).

Turning to `COCCOC(=O)N1C(=O)[C@@]2(c3cc(C#Cc4ccc(OC)cc4)ccc31)[C@H](c1ccc(O)cc1)N1[C@H](c3ccccc3)[C@H](c3ccccc3)OC(=O)[C@H]1[C@@H]2C(=O)N1CCCCCCC1`, the z-score is -0.0155 (inactive).

Regarding `COC(=O)[C@@]1(Cc2ccccc2)[C@H]2c3cc(C(=O)N(C)C)n(Cc4c(CO)[nH]cc(C)c4=O)c3C[C@H]2CN1C(=O)c1ccccc1`, the z-score was -0.25 (inactive). In the case of `CN(C)C(=O)[C@]1(CCS(=O)(=O)c2ccccc2)N=C(c2ccc(OCCCO)cc2)O[C@@H]1c1ccccc1N=[N+]=[N-]`, the z-score is -0.859 (inactive). With `CCCCCCc1nc(-c2cc(C)c(OC)c(C)c2)c(C)c2c1[Si](C(C)C)(C(C)C)OC2`, the z-score is 0.197 (inactive). As for `CC(C)C[C@@H]1NC(=O)[C@@H]2C[C@H](C(=O)NCCCCCN)[C@H](c3ccc(O)cc3)N2C1=O`, the figure is -0.676 (inactive). Consider `C[C@H]1NC(=O)[C@@]23C(=O)N[C@@H](Cc4ccccc4)C2[C@H](C)[C@@]2(C)O[C@H]2C3/C=C/C/C=C\CNC(=O)[C@H](Cc2ccccc2)NC1=O` (stereo not given in full), for which the z-score is 0.0548 (inactive). As for `C=CC[C@]1(C(=O)NCCN2CCOCC2)N=C(c2ccc(OCCCO)cc2)O[C@H]1c1ccccc1CN=[N+]=[N-]`, the figure is 1.2 (inactive); as for `O=C1O[C@H](c2ccccc2)[C@H](c2ccccc2)N2[C@H]1[C@@H](C(=O)Nc1nc3ccccc3s1)[C@]1(C(=O)Nc3ccccc31)[C@H]2c1ccc(OCCO)cc1`, 0.0237 (inactive); as for `CN1C(=O)C2C=CC(C(O)c3cccc(O)c3)N(Nc3ccccc3)C2C1=O` (stereo not given), 0.0494 (inactive). With `C=C(COC)/C(=C/C[C@H](OC(=O)c1ccncc1)c1ccccc1OCCO)c1cnc2ccccc2c1`, the z-score was 2.05 (inactive). The figure for `[N-]=[N+]=Nc1ccccc1[C@@H]1OC(c2ccc(OCCCO)cc2)=N[C@]1(Cc1ccccc1)C(=O)NCC(O)CO` (stereo not given in full) is -0.545 (inactive). The figure for `CCOc1cc(C(O)C2C=CC3C(=O)N(C)C(=O)C3N2Nc2ccccc2)ccc1O` (stereo not given) is -0.0004 (inactive). The figure for `CCOC(=O)C1=C[C@@H](c2ccccc2)N(S(=O)(=O)c2ccc(C)cc2)[C@H]1c1ccccc1Cl` is 1.09 (inactive); for `COC(=O)c1c2oc(c1C(=O)OC)C(=O)N(Cc1ccccc1)Cc1cn(nn1)C[C@H](Cc1ccccc1)NC(=O)N[C@H](CO)CC2` it is 1.27 (inactive); for `O=C(CS)NCCCCCNC(=O)[C@@H]1C[C@@H]2C(=O)N3CCC[C@H]3C(=O)N2[C@@H]1c1cccc(OCCO)c1` it is -0.61 (inactive). In the case of `C=C[C@@H](COC(C)=O)N(C(=O)OC(C)(C)C)S(=O)(=O)c1ccc(Br)cc1`, the z-score is -0.586 (inactive).

In the case of `COc1cccc(/C=C/C=O)c1`, the z-score was 0.336 (inactive). `COc1ccc(CN(C2=CC[C@@]3(C(N)=O)C(=O)C(Cl)=C(Cl)C(=O)[C@@]3(C#N)C2)S(=O)(=O)c2ccc(Br)cc2)cc1`: the z-score is -1.12 (inactive).
